Reference: PubChem BioAssay (NCI)
Values joined by “and” are separate entries in the source; they are usually repeats but may differ in a detail not shown here. Identical values can stand only once. About 79,000 compounds went through this panel and 15% of them were active in at least one assay; those are over-represented in the sample as a whole. Active and inactive are the calls of the source. No stated cut-off is given here; in the data, active means growth inhibition above about 70%; inactive means the rest. Where a SMILES comes first, the peptide text is derived from it. The star is where a group is joined. Cbz = O=C(OCc1ccccc1)*; NHNH2 = NN*

Test: NCI Yeast Anticancer Drug Screen. Data for the mlh1 rad18 strain (AID 175)
Details: S. cerevisiae mlh1 rad18 strain growth inhibition, stronger effect = higher value; at 50.0 µM unless noted
How it was run: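 Vehicle-treated cultures served as the reference for growth inhibition in a yeast strain carrying DNA damage repair alterations exposed to each compound.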

| SMILES | growth inhibition |
| --- | --- |
| CC1=NN(C(=O)CC(=O)Nc2ccc(C)cc2)C(=O)C1N=Nc1ccc(S(=O)(=O)c2ccc(N=NC3C(=O)N(C(=O)CC(=O)Nc4ccc(C)cc4)N=C3C)cc2)cc1 (stereo not given) | 39.6% (inactive) |
| Cc1ccccc1N=C(N)N | -1.95% (inactive) |
| OCC(O)COc1ccc(Cl)cc1 (stereo not given) | 9% (inactive) |
| Cc1ccc(OCC(=O)O)c(Cl)c1 | 2.3% (inactive) |
| COc1ccc(Br)cc1C1OC(=O)c2c(OC)c(OC)cc([N+](=O)[O-])c21 (stereo not given) | 18.2% (inactive) |
| CC1CC(=O)Nc2nc3ccccc3n21 (stereo not given) | -28.8% (inactive) |
| CCOC(=O)c1sc(C(=O)O)cc1-c1cccs1 | 15% (inactive) |
| CN(C)Cc1cc(C(=O)/C=C/c2ccc(Cl)c(Cl)c2)cc(CN(C)C)c1O | -3.3% (inactive) |
| NC1CCCC2CCC(N)C12 (stereo not given) | 20.2% (inactive) |
| Cc1ccc(OCC2OC(n3cnc4c(Cl)ncnc43)CC2Oc2ccc(C)cc2)cc1 (stereo not given) | -32.6% (inactive) and -25.1% (inactive) |
| CC1CCCN(CCC(=O)c2ccc(O)cc2)C1 (stereo not given) | 32.4% (inactive) |
| c1ccc(-c2cn(-c3ccccc3)nn2)cc1 | 0.6% (inactive) |
| CCOc1cc(/C=N/NC(=O)c2ccccc2NC(=O)c2ccccc2Cl)ccc1O | -9.3% (inactive) |
| O=C(OCC(OC(=O)c1ccccc1)C(OC(=O)c1ccccc1)C(OC(=O)c1ccccc1)c1cnn(-c2ccccc2)n1)c1ccccc1 (stereo not given) | 12.9% (inactive) and 34.9% (inactive) |
| O=C(CCCC(=O)N/N=C/c1ccccc1O)N/N=C\c1ccccc1O | -12.9% (inactive) |
| Oc1ccc(O)c(CNc2ccc(C(O)C(F)(F)F)cc2)c1 (stereo not given) | 15.9% (inactive) |
| COC(=O)Nn1c(C)c(C(=O)OC)c(C(=O)Nc2ccccc2)c1-c1ccccc1 | 23.5% (inactive) |
| CC(O)C(C(=O)O)N(CC1(O)OCC(O)C(O)C1O)N=O (stereo not given) | -7.45% (inactive) |
| O=C(Nc1ccc(Cl)cc1Cl)c1cc2nc3ccccc3c(=O)n2c2ccccc12 | 30.6% (inactive) |
| O=C(CN1CCCCCC1)Nc1ccc2c(c1)C(=O)c1ccc(NC(=O)CN3CCCCCC3)cc1C2=O | 36.4% (inactive) |

| SMILES | growth inhibition |
| --- | --- |
| CC1C=NNC1=O (stereo not given) | 4.5% (inactive) |
| COc1cccc(N)c1N | -9.2% (inactive) |
| C=C1CC(COc2ccc3c(C)c(Cl)c(=O)oc3c2)(c2ccccc2)OC1=O (stereo not given) | 37.6% (inactive) |
| CCCCC(C)(C)SCCC(=O)O | -5.35% (inactive) |
| Nc1nc2ncn(CCO)c2c(=O)[nH]1 | 16.4% (inactive) |
| CC(=O)[CH-]C(=O)c1ccccc1.CC(=O)[CH-]C(=O)c1ccccc1.CC(C)CCCC(C)[C@H]1CCC2[C@@H]3CCC4C[C@@H]([O-])CC[C@]4(C)C3CC[C@@]21C.CC(C)CCCC(C)[C@H]1CCC2[C@@H]3CCC4C[C@@H]([O-])CC[C@]4(C)C3CC[C@@]21C.Cl.[Ti+4] (stereo not given in full) | -0.95% (inactive) |
| CCc1cc(N(C)C)ccc1N=Nc1ccc([N+](=O)[O-])cc1 | 28.9% (inactive) |
| CS(C)=C(C(=O)c1ccccc1)/C(=C/C(=O)c1ccccc1)c1ccccc1 | 79% (active) |
| NC(=S)Nc1ccc(Br)cc1 | 7.6% (inactive) |
| CCCCC/C(=N\c1nc[nH]c1C(N)=O)OCC | -25.6% (inactive) |
| O=C1OC(c2ccccc2)=N/C1=C/C=C/c1ccco1 | -40.3% (inactive) |
| COc1ccc(C)cc1NC(=O)OCCCl | -5.3% (inactive) |
| O=C(CCCC1CCCCC1)OC1CCCCC1 | -1.3% (inactive) |
| COc1ccccc1/C=C\C#N | -13.4% (inactive) |
| COc1cc(O)c2c(=O)cc(-c3ccc(O)cc3O)oc2c1CC=C(C)C | -20.5% (inactive) |
| CCOC(=O)CCC(NC(=O)OCc1ccccc1)C(=O)NC(CCC(=O)OCC)C(=O)NN (stereo not given) (Cbz-Glu(OEt)-Glu(OEt)-NHNH2; configuration not given here) | 27.3% (inactive) |
| Nc1ccc(S(=O)[O-])cc1.Nc1ccc(S(=O)[O-])cc1.[Zn+2] | -15.6% (inactive) |
| C=C1CC[C@](C)(O)[C@@]2(C)CC[C@H]3C(=C(C)C)C(=O)C[C@]3(C)C[C@H]12 | 23.8% (inactive) |
| Cc1[nH]c(N)nc(=S)c1CCCNc1ccccc1 | 26.2% (inactive) |
| CSc1ccc(C2NC(=O)NC2=O)cc1 (stereo not given) | -10.1% (inactive) |
